Molecules are shown by their SMILES.
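Also: compound given one day before doxycycline, which switches on I-SceI endonuclease expression to create double-strand breaks within the integrated reporter.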

For the assay, the system named is CLZ3 (HCA2 human fibroblast dual HR-NHEJ reporter). The assay can be described thus: HR repair efficiency (tdTomato+ cells) relative to control (log10 fold); higher = more homologous recombination. Conditions: 5 µM; doxycycline 0.5 ug/mL.
Take `O=C1CCC[C@@H]2[C@H]3CCC[N+]4([O-])CCC[C@@H](CN12)[C@@H]34` (some centres undefined) [Oxymatrine]: the “HR repair efficiency (log10)” value was -0.0643.

As for `C/C=C/c1cc(OC)c2c(c1)C(C)C(c1ccc(O)c(OC)c1)O2` (centres undefined) [Dehydrodiisoeugenol], the “HR repair efficiency (log10)” value is -0.0825.

Take `COc1ccc(-c2cc(=O)c3c(OC)c(OC)c(OC)c(OC)c3o2)cc1` [Tangeretin]: the “HR repair efficiency (log10)” value was -0.0674.

`COc1cc(C=O)ccc1O` [Vanillin]: the “HR repair efficiency (log10)” value is -0.154.

For `OC[C@H]1O[C@@H](Oc2cc(O)cc(/C=C/c3ccc(O[C@@H]4O[C@H](CO)[C@@H](O)[C@H](O)[C@H]4O)cc3O)c2)[C@H](O)[C@@H](O)[C@@H]1O` [Mulberroside A], the “HR repair efficiency (log10)” value was determined as 0.234.

For the compound `O=C(O)/C=C/c1ccc(O)cc1` [P-Coumaric Acid], the “HR repair efficiency (log10)” value turned out to be 0.212.

In the case of `O=C(C=Cc1ccc(O)c(O)c1)O[C@H]1[C@H](O)C[C@](O)(C(=O)O)C[C@H]1OC(=O)C=Cc1ccc(O)c(O)c1` [Isochlorogenic Acid C (4,5-Di-O-Caffeoylquinic Acid)], the “HR repair efficiency (log10)” value was -0.0644.

Take `CC(C)=CCC/C(C)=C/C=C/C(C)=C/C=C/C(C)=C/C=C/C=C(C)/C=C/C=C(C)/C=C/C=C(\C)CCC=C(C)C` [Lycopene]: the “HR repair efficiency (log10)” value amounted to 0.0372.

`O=c1c(O[C@@H]2O[C@H](CO)[C@@H](O)[C@H](O)[C@H]2O[C@@H]2O[C@H](CO)[C@@H](O)[C@H](O)[C@H]2O)c(-c2ccc(O)c(O)c2)oc2cc(O)cc(O)c12` [Baimaside]: the “HR repair efficiency (log10)” value was determined as 0.114.
